# hcDAF12 agonist – H. contortus DAF-12 activation, primary screen; activation, % at 6.8 µM; 370,000 compounds, 1.4% hits; HEK293 hcDAF-12 lit1-tk-luc reporter, luminescence; 0% DMSO, 100% Δ7-dafachronic acid;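 active means activation above the mean of all tested compounds plus 3 SD, cut at about 5.5% in these data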
# hgDAF-12 ag – agonists of H. glycines DAF-12 nuclear receptor; HEK293 GAL4-hgDAF12 UAS-luciferase reporter, agonist luminescence; normalized to butyrate control; activation, % at 6.8 µM; 370,000 compounds, 1.8% hits; AID 687014;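 active means activation above a cutoff set at the mean of all screened compounds plus 3 SD, cut at about 10% in these data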
# ssDAF-12 act – activates DAF-12 receptor from parasite S. stercoralis. HEK293 ssDAF-12/GRIP1 lit1-tk-luc reporter, luminescence; % of 3 µM dafachronic acid response. activation, % at 6.8 µM. 370,000 compounds, 1% hits;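 active means activation above the mean over all tested compounds plus 3 SD, cut at about 0.9% in these data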
# DAX1 inh-1 – NR0B1 (DAX1) inhibition | inhibition, % at 6.75 µM | 340,000 compounds, 0.99% hits | HEK293 Gal4-DAX1 luciferase reporter, luminescence | P51843;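 active means inhibition above the mean over all tested compounds plus 3 SD, cut at about 4.2% in these data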;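 further: inhibition shows as a rise in luminescence from relieved DAX1 repression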
# Target sequence (P51843 207-470 limits assumed): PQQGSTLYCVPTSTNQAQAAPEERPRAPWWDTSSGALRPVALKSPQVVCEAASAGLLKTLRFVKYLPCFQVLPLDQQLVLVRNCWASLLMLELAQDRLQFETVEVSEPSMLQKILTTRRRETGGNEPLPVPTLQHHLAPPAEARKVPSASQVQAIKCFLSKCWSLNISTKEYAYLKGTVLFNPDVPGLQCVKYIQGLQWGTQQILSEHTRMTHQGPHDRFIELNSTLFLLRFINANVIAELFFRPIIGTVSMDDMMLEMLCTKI
# DAX1 inh-2 – DAX1 (NR0B1) inhibition, primary screen | 370,000 compounds, 1.1% hits | AID 652010 | inhibition, % at 6.8 µM | HEK293T StAR-luciferase reporter, SF-1/DAX-1 repression relief;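 active means inhibition above the mean over all tested compounds plus 3 SD, cut at about 3.6% in these data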;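 further: higher inhibition means more luminescence from relief of DAX-1 repression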
# hgDAF12 ag – hgDAF-12 agonism, confirmation assay; shares compounds with hgDAF-12 ag; HEK293 GAL4-hgDAF12 luciferase reporter, agonist mode; percent of butyrate response; activation, % at 6.8 µM; 3,300 compounds, 80% hits;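 active means mean activation over triplicate wells above the hit cutoff derived from the earlier primary screen, cut at about 11% in these data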
# LXRb DAF12 ctr – LXR-beta agonism as DAF-12 counter-screen; activation, % at 6.8 µM; 3,300 tested, under 10 active; shares compounds with hgDAF-12 ag; HEK293 Gal4-LXR luciferase reporter, 24 h;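 active means mean activation of the triplicate above a set limit carried over from the primary screen, none filed active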
# Hits are given with their value; i = inactive; nt = no result shown. In the library only some 4.1% were active in any assay of this set; here they are far more common.
SMILES,hcDAF12 agonist,hgDAF-12 ag,ssDAF-12 act,DAX1 inh-1,DAX1 inh-2,hgDAF12 ag,LXRb DAF12 ctr
Cc1ccc(N=Cc2c(O)[nH]c3ccccc23)c([N+](=O)[O-])c1,i,15,i,i,4.1,12,i
O=C1CCCN1CCCN1CC(C(=O)N(CCO)Cc2ccccc2)CCC1=O (configuration not stated),i,i,i,i,i,nt,nt
COc1ccc(Cl)cc1-c1cc(C(=O)Nc2ccccc2)[nH]n1,i,i,i,nt,i,nt,nt
COc1cccc(NC(=O)Nc2ccc(C(C)(C)C)cc2)c1,i,17.7,i,i,i,11.3,i
CCCC(=O)N=C1SC2CS(=O)(=O)CC2N1c1ccc(-c2nc3ccc(C)cc3s2)cc1 (configuration not stated),6.0,18.2,i,i,i,i,i
O=C(Nc1ccc2c(c1)OCCO2)c1ccc2nccnc2c1,i,14.7,i,i,4.3,15.2,i
Cc1ccc(NC(=O)C(=O)N2CCCC2)cc1Cl,i,15.2,i,i,i,12.7,i
Cc1cc(C)cc(N2C(=O)CCN(Cc3ccccc3)C2=O)c1,i,i,i,i,i,nt,nt
Cc1cc(C(=O)COC(=O)c2ccc(O)cc2)c(C)n1Cc1ccco1,6.0,13.4,i,i,4.2,15.9,i
O=C(Cc1ccccc1)Nc1ccc2c(c1)OC1(CCCC1)O2,i,14,i,i,i,15,i
COc1ccc(NC(=O)c2cccs2)cc1,i,i,i,i,i,nt,nt
COc1ccccc1OCC(=O)Nc1ccc(S(=O)(=O)Nc2nccs2)cc1,i,i,i,i,i,nt,nt
CCOC(=O)C(NC(=O)c1cccc(Cl)c1)(OCc1ccc(F)cc1)C(F)(F)F (configuration not stated),i,i,i,i,i,nt,nt
CCOC(=O)c1ccccc1NC1c2ccccc2C(=O)N1c1ccc(C)cn1 (configuration not stated),i,15.2,i,i,i,i,i
N#Cc1ccc(OCc2nnc(SCC(=O)c3ccccc3)n2-c2ccccc2)cc1,i,i,i,i,i,nt,nt
Cc1c(C(=O)NCCc2ccccc2)oc2ccccc12,i,15.6,i,i,i,14.2,i
CCOc1ccc(-n2c(SCC(=O)Nc3ccc4c(c3)c3ccccc3n4CC)nnc2-c2cccnc2)cc1,i,i,i,nt,i,nt,nt
COC(=O)c1sc(NC(=O)c2ccc(C)o2)nc1C,i,13.8,i,i,i,10.5,i
O=C(Nc1ccccc1O)c1ccc(Cl)cc1,5.8,22,1.3,4.4,i,29,i
Cc1cc(C)c2c(N)c(C(=O)c3ccccc3)oc2n1,i,i,i,i,i,nt,nt
O=c1cc(N2CCN(c3cccc(C(F)(F)F)c3)CC2)[nH]c(=O)n1C1CCCCC1,i,i,i,nt,nt,nt,nt
CC(Sc1nnc(NCc2ccccc2)s1)C(=O)Nc1ccc2c(c1)C(=O)c1ccccc1C2=O (configuration not stated),i,15,i,i,i,i,i
Cc1ccc(S(=O)(=O)N(C)C)cc1NC(=O)c1c(-c2c(F)cccc2Cl)noc1C,i,i,i,i,i,nt,nt
CCN1CCN(CC(=O)Nc2cc(C)on2)CC1,i,i,i,i,i,nt,nt
O=C(c1cc(-c2ccc(Cl)cc2)on1)N1CCCC1,i,13.5,1.1,i,i,15.7,i
SMILES,hcDAF12 agonist,hgDAF-12 ag,ssDAF-12 act,DAX1 inh-1,DAX1 inh-2,hgDAF12 ag,LXRb DAF12 ctr
Cc1csc(NC(=O)c2ccc(Cl)cc2[N+](=O)[O-])n1,i,14.5,i,i,i,10.7,i
COc1ccc(S[C@]2(C(=O)N(C)C)CC(=O)N(c3ccc(Cl)cc3)[C@@H]2c2ccc(OC)cc2)cc1,i,i,i,nt,i,nt,nt
Cc1cc2cc3c(cc2n2c(SCC(=O)Nc4nc(-c5ccccc5)cs4)nnc12)OCO3,i,i,i,nt,nt,nt,nt
O=C(Nc1ccccn1)c1ccc(C(=O)Nc2ccccn2)cc1,nt,nt,nt,i,nt,nt,nt
COc1cc(CN(C)Cc2cc(=O)oc3cc(C)c(Cl)cc23)ccc1OC(F)F,i,i,i,i,i,nt,nt
Cc1cccc(NC(=S)NCc2ccccn2)c1,i,i,i,i,i,nt,nt
CC(=O)N1CCc2cc(N=NC3=C(O)CC(C)(C)CC3=O)ccc21,i,15,i,i,3.9,17,i
CCOc1ccc(N2C(=O)c3ccccc3C2O)cc1 (configuration not stated),i,20,i,i,3.8,i,i
O=C(NCc1ccc(F)cc1)c1cnn2ccccc12,i,15.7,i,i,i,12.9,i
CC(C)(C)c1ccc(NC(=O)c2ccc(=O)[nH]n2)cc1,i,16.6,i,5.6,i,14.3,i
CN1CC=C(c2ccccc2)N(c2ccc(Cl)cc2)C1=O,i,i,i,nt,i,nt,nt
CC(=O)NC(CCS(C)(=O)=O)C(=O)Nc1ccccc1C (configuration not stated),i,i,i,i,i,nt,nt
CCOC(=O)c1sc(NC(=S)NC(=O)c2ccccc2)nc1C,5.9,16,i,i,i,12,i
CCOC(=O)c1sc(NC(=O)Nc2ccc(F)cc2)nc1C,i,17,i,i,3.7,23,i
COc1ccc(-n2nc3ccccc3n2)cc1,i,i,i,i,i,nt,nt
O=C(O)c1cc(/C=C/c2ccc(N3CCOCC3)c([N+](=O)[O-])c2)nc2ccccc12,i,i,i,i,i,nt,nt
Nn1cnc2scc(-c3ccco3)c2c1=O,i,i,i,i,i,nt,nt
O=C(NC1CCCCN(Cc2cccc(C(F)(F)F)c2)C1=O)c1cccc(C(F)(F)F)c1 (configuration not stated),i,i,i,nt,i,nt,nt
O=C(O)CC(=O)Nc1ccccc1,i,i,i,i,i,nt,nt
NC(=Nc1c([N+](=O)[O-])cnc2ccccc12)N1CCOCC1,i,i,i,nt,i,nt,nt
C=CCN1C(=O)[C@H](CC(=O)NCCC(C)C)[C@@]2(C(=O)OCC)CCCC=C12,i,i,i,nt,i,nt,nt
Cn1cccc1/C=C1\SC(=O)N(c2ccccc2)C1=O,i,16.2,i,i,i,19.9,i
COc1ccc(C2CC(c3ccncc3)=NN2c2ccc(S(N)(=O)=O)cc2)cc1 (configuration not stated),i,26.1,i,i,i,21.5,i
CC(=O)c1ccc(NC(=O)c2ccc3snnc3c2)cc1,i,13.6,i,i,i,12.2,i
Cc1ccc(NC(=O)Nc2ccc(F)cc2)cc1Cl,i,14.5,i,i,i,11.5,i
SMILES,hcDAF12 agonist,hgDAF-12 ag,ssDAF-12 act,DAX1 inh-1,DAX1 inh-2,hgDAF12 ag,LXRb DAF12 ctr
COc1cc(NC(=O)[C@@H]2CCCN2S(=O)(=O)c2cccc3cccnc23)cc(OC)c1OC,i,i,i,i,i,nt,nt
CCN(CC)C(=O)Cn1c(=O)n(CCC(=O)Nc2ccc(F)cc2)c(=O)c2sccc21,i,i,i,i,i,nt,nt
CC(=O)Nc1cccc(/C(C)=N/Nc2nc3ccccc3s2)c1,i,15,i,i,i,13,i
[O-]/[N+](=C\C=C\c1ccccc1)c1ccccc1,i,14.4,i,i,i,13.7,i
COc1ccc(C(c2ccc(OC)cc2)N2CCN(C(=O)c3noc(C)c3[N+](=O)[O-])CC2)cc1,i,i,i,nt,nt,nt,nt
CC(C)CNS(=O)(=O)/C=C/c1cc2c(cc1CNC(=O)OC(C)(C)C)OCO2,i,i,i,nt,i,nt,nt
